{"source": "PubChem BioAssay", "note": "Unmarked numbers belong to inactive results. How the calls were made is not given here.", "data": [{"biological_target": "Pantothenate synthetase (Mycobacterium tuberculosis (strain ATCC 25618 / H37Rv)) (UniProt P9WIL5)", "sequence (P9WIL5 whole entry, looked up)": "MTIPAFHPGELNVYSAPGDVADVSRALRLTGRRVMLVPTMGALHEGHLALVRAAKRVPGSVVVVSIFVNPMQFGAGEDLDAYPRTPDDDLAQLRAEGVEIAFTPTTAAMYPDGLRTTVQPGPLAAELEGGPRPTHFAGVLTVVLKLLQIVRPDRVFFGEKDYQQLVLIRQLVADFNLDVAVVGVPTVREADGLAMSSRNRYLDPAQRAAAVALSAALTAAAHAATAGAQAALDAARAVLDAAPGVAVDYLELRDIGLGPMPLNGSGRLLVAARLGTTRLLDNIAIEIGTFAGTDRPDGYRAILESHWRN", "assay": "Recombinant Mtb pantothenate synthetase (PanC) inhibitors, coupled enzyme, confirmatory (AID 375);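 further: 0% = full reaction with vehicle and 100% = no enzyme background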", "details": "coupled enzyme assay; at 10 µM, stronger effect = higher value", "units": {"inhibition": "%"}, "values": [{"smiles": "CCOc1ccc(C2CC(=O)NC3=C2C(=O)CCC3)cc1Cl", "note": "(centres undefined)", "inhibition": 0}, {"smiles": "O=C(COc1ccc2c(c1)OCO2)NC12CC3CC(CC(C3)C1)C2", "inhibition": 4}, {"smiles": "NC(=O)COC(=O)CNC(=O)c1ccc(Cl)cc1", "inhibition": 0}, {"smiles": "Cc1cc(C(C)(C)C)cc(C)c1CC1=NCCN1", "inhibition": 0}, {"smiles": "Cc1cc(NC(=O)Cc2cn3ccsc3n2)n(-c2ccccc2)n1", "inhibition": 1}, {"smiles": "Cc1cc(S(=O)(=O)NC2CCCCC2)ccc1OCC(=O)NCc1ccccn1", "inhibition": 0}, {"smiles": "NS(=O)(=O)c1cc2c(cc1Cl)NC(C(Cl)Cl)NS2(=O)=O", "note": "(centres undefined)", "inhibition": 2}, {"smiles": "CCCN1CC23C=CC(O2)C(C(=O)O)C3C1=O", "note": "(centres undefined)", "inhibition": 0}, {"smiles": "COc1ccccc1-n1c(=O)[nH]c2c(C(N)=O)nc(CC(C)C)nc21", "inhibition": 0}, {"smiles": "S=c1[nH]nc(-c2cccc(Br)c2)o1", "inhibition": 10}, {"smiles": "COC(=O)c1cccc(S(=O)(=O)N2CCC(C)CC2)c1", "inhibition": 3}, {"smiles": "O=C(O)[C@@H]1CCCN1c1ncnc2sc3c(c12)CCC3", "inhibition": 6}, {"smiles": "Cn1c(CCNC(=O)c2ccco2)nc2cc(NC(=O)C3CCCCC3)ccc21", "inhibition": 0}, {"smiles": "CCc1ccc(C(=O)NC2CCCCC2)s1", "inhibition": 0}, {"smiles": "O=C(c1ccc(-c2ccccc2)cc1)N1CCC(C(=O)N2CCCC2)CC1", "inhibition": 0}, {"smiles": "CS(=O)(=O)c1ccc2nc(NC(=O)CCC(=O)c3cccs3)sc2c1", "inhibition": 1}, {"smiles": "O=S(=O)(c1ccccc1)c1nc(-c2cccs2)oc1NCC1CCCO1", "note": "(centres undefined)", "inhibition": 3}, {"smiles": "COc1ccc(C)cc1NC(=O)c1nc2nc(C)cc(C)n2n1", "inhibition": 7}, {"smiles": "CCOC(=O)C1CCCN(C(=O)c2cccs2)C1", "note": "(centres undefined)", "inhibition": 8}, {"smiles": "CCCCN(CCCC)C(=O)CN(C)S(=O)(=O)c1ccc2c(c1)n(C)c(=O)c(=O)n2C", "inhibition": 5}, {"smiles": "CCCSc1nc2c(cnn2-c2ccc(Cl)cc2)c(=O)[nH]1", "inhibition": 0}, {"smiles": "CCOC(=O)n1c(=O)oc2cc(S(=O)(=O)N3CCCCC3)ccc21", "inhibition": 7}, {"smiles": "O=S1(=O)CC(N2CCCCC2)C(N2CCCCC2)C1", "note": "(centres undefined)", "inhibition": 6}, {"smiles": "Nc1nnc(SCC(=O)N2CCN(c3ccccc3)CC2)n1-c1ccccc1", "inhibition": 7}, {"smiles": "COc1ccccc1-c1cc2nc(C)c(CCC(=O)NCc3ccco3)c(C)n2n1", "inhibition": 0}, {"smiles": "COc1ccccc1-n1c(SCC(N)=O)nnc1-c1ccccc1", "inhibition": 0}, {"smiles": "Cc1ccccc1-n1c(SCc2c(C)noc2C)nnc1-c1ccncc1", "inhibition": 0}, {"smiles": "Cc1nc2ccc(S(=O)(=O)NCC(=O)N3CCCCC3)cc2s1", "inhibition": 0}, {"smiles": "COc1cc2c(C#N)c(N3CCN(c4ccccc4OC)CC3)nc(N)c2c(N)n1", "inhibition": 0}, {"smiles": "COc1cc(C(=O)NCC(=O)OCC(=O)c2ccc[nH]2)cc(OC)c1OC", "inhibition": 2}, {"smiles": "CC(=O)Nc1ccc(S(=O)(=O)N2CCN(c3cc(C)nc4ccccc34)CC2)cc1", "inhibition": 5}, {"smiles": "O=C(NC12CC3CC(CC(C3)C1)C2)N1CCN(C(=O)C2CCCO2)CC1", "note": "(centres undefined)", "inhibition": 7}, {"smiles": "COc1cccc(OCc2nnc(SCC(=O)OCc3ccccc3)o2)c1", "inhibition": 0}, {"smiles": "COc1ccc(C/C(O)=C(\\C#N)c2nc3ccccc3s2)cc1", "inhibition": 4}, {"smiles": "Cc1nc(NCc2ccccn2)c2ccccc2n1", "inhibition": 7}, {"smiles": "COC(=O)c1c(-c2ccc(F)cc2)noc1N", "inhibition": 2}, {"smiles": "COC(=O)c1cc(Br)c(=O)n(Cc2cccnc2)c1", "inhibition": 9}, {"smiles": "CCC(Sc1nc2n[nH]c(C)c2c(=N)n1-c1cc(Cl)ccc1C)C(=O)N1CCOCC1", "note": "(centres undefined)", "inhibition": 0}, {"smiles": "Nn1c(SCC(=O)NC2CCCCC2)nnc1C1CC1", "inhibition": 0}]}]}
